The source made the active and inactive calls. Unless noted, no rule for the calls is given here.
How the values were obtained:
[1] = HepG2 liver cancer cell viability effects, profiling panel, resazurin fluorescence, 24 h, PK04 Diversity Set (AID 1172); conditions: higher = more signal
[2] = basal S. cerevisiae growth modulation, no modifier, primary screen, OD600, strain BY4716, 24 h, basal condition (AID 1173); conditions: OD600, 24 h, higher = more signal, called active from +8 up or from −8 down
[3] = MM1S myeloma cell viability, profiling panel, resazurin fluorescence, basal, 24 h, PK04 Diversity Set (AID 1174); conditions: higher = more signal, called active from +8 up or from −8 down;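 also: MM1S multiple myeloma cell line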
[4] = molecular target: Dihydroorotate dehydrogenase (quinone), mitochondrial (Plasmodium falciparum (isolate 3D7)) (UniProt Q08210); experiment: PfDHODH enzyme inhibitors, primary screen, biochemical, C-terminal His tag, absorbance 600 nm (AID 1175); conditions: DCIP absorbance 600 nm, higher = more signal, called active from +8 up or from −8 down;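 also: recombinant parasite enzyme with a five histidine tag at its C terminus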
Chain of Dihydroorotate dehydrogenase (quinone), mitochondrial (Plasmodium falciparum (isolate 3D7)) (Q08210 whole entry, looked up): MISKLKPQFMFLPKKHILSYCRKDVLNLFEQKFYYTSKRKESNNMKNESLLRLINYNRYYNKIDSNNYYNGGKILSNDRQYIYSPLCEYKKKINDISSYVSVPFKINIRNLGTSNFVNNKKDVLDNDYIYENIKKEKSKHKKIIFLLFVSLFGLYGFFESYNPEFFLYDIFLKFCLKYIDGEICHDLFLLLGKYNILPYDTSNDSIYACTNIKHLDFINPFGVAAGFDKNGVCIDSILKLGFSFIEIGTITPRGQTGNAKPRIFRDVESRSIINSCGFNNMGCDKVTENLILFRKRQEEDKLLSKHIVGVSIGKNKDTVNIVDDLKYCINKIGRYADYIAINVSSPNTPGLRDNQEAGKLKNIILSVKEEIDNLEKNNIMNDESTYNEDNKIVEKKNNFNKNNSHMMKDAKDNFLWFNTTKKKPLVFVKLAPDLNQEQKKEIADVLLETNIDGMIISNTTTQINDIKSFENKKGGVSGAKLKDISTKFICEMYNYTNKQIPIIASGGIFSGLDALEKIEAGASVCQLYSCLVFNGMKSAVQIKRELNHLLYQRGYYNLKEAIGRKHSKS

[5] = P. aeruginosa biofilm formation inhibitors, primary screen, strain PAO1, LB-PBS medium, absorbance 600 nm (AID 1176); conditions: P. aeruginosa PAO1 growth/biofilm, A600, 12 h; higher = more signal
[6] = S. cerevisiae RM11-1a growth modifiers, primary screen, strain RM11-1a, OD600, basal, 24 h (AID 1177); conditions: OD600, 24 h, higher = more signal, called active from +8 up or from −8 down;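 also: cultures grown under basal conditions with no added stressor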
[7] = E. coli acrAB mutant growth effects, primary screen, E. coli filamentation inducers, strain DRC39, OD650, 24 h (AID 1178); conditions: higher = more signal, called active from +8 up or from −8 down;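 also: growth measured as culture turbidity by optical density at 650 nm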
[8] = E. coli acrAB mutant growth effects, primary screen, E. coli filamentation inducers, strain DRC39, OD650, 48 h (AID 1179);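 also: screen aims at cell division blockers that make cells filament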; conditions: E. coli DRC39 delta-acrAB growth, higher = more signal, called active from +8 up or from −8 down
[9] = RPMI8226 myeloma cell viability, profiling panel, resazurin fluorescence, basal, 24 h, PK04 Diversity Set (AID 1180); conditions: higher = more signal;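 also: RPMI8826 multiple myeloma cell line at 5000 cells per well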
[10] = molecular target: E3 ubiquitin-protein ligase XIAP (Homo sapiens) (UniProt P98170); experiment: XIAP binders, primary screen, biophysical, small-molecule microarray, fluorescence 635 nm (AID 1181); conditions: small-molecule microarray binding, higher = more signal;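 also: score merges 667 nm emission and signal to noise over triplicate slides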
Chain of E3 ubiquitin-protein ligase XIAP (Homo sapiens) (P98170 whole entry, looked up): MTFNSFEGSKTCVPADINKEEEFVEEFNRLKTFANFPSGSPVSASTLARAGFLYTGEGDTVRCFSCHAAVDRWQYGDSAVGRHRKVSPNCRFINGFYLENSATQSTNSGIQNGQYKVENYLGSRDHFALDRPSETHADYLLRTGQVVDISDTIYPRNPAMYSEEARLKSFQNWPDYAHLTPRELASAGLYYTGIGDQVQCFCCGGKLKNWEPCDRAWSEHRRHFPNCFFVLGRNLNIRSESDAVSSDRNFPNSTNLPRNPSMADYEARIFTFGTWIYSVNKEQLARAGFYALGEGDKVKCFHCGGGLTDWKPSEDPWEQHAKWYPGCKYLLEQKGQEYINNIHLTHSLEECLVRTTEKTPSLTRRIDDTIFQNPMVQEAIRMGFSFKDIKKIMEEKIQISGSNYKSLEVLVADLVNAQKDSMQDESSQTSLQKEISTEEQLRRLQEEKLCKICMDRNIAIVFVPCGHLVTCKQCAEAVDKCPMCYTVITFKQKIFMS

[11] = test system: XIP peptide (Xip251-270) binding; experiment: small-molecule binders of XIP peptide, primary screen, biochemical, small-molecule microarray, fluorescence 635/667 nm, 0.1 µg/mL protein (AID 1182); conditions: fluorescent protein binding, 635 nm, higher = more signal, called active from +8 up or from −8 down
[12] = test system: XIP peptide (Xip251-270); experiment: small-molecule binders of XIP peptide, primary screen, biochemical, small-molecule microarray, fluorescence 635/667 nm, 0.5 µg/mL protein (AID 1183); conditions: small-molecule microarray binding, fluorescence 635 nm; higher = more signal
[13] = Plasmodium falciparum growth inhibition, primary screen, strain 3D7, DAPI fluorescence, 100 nL (AID 1184);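 also: parasites grown inside human red blood cells in medium with human serum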; conditions: P. falciparum 3D7 growth, 3 d, higher = more signal
[14] = molecular target: Homeobox protein Hox-A13 (Mus musculus) (UniProt Q62424); experiment: inhibitors of HoxA13-DNA binding, primary screen, biochemical, fluorescence polarization, labeled oligonucleotide (AID 1185); conditions: 15 min, higher = more signal, called active from +8 up or from −8 down
Chain of Homeobox protein Hox-A13 (Mus musculus) (Q62424 whole entry, looked up): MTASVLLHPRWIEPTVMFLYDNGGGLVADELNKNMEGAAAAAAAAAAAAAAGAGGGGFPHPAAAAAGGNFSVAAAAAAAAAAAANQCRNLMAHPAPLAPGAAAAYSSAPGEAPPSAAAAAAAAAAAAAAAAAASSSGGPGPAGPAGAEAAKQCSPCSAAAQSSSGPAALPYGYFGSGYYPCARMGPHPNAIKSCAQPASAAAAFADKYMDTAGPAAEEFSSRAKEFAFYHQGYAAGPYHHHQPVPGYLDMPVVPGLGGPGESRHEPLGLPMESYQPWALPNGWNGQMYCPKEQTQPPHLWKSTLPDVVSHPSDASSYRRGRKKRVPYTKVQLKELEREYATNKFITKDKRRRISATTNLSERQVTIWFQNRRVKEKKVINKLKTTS

[15] = inhibitors of hydroxyurea-induced Chk1 phosphorylation, primary screen, imaging, HeLa, phospho-Chk1 antibody, percent positive cells (AID 1186); conditions: hydroxyurea-induced phospho-Chk1 immunofluorescence imaging, higher = more signal
[16] = inhibitors of hydroxyurea-induced Chk1 phosphorylation, primary screen, imaging, HeLa, phospho-Chk1 nuclear intensity (AID 1187); conditions: hydroxyurea-induced phospho-Chk1 immunofluorescence imaging, higher = more signal

SMILES | z-score [1] | z-score [2] | z-score [3] | composite z-score [4] | z-score [5] | z-score [6] | z-score [7] | z-score [8] | z-score [9] | composite z-score [10] | composite z-score [11] | composite z-score [12] | z-score [13] | z-score [14] | z-score [15] | z-score [16]
CC(=O)c1ccc(C(O)C2C=CC3C(=O)NC(=O)C3N2Nc2ccc(Cl)cc2Cl)cc1 (stereo unspecified) | -1.16 | -2.33 (inactive) | -1.35 (inactive) | 1.16 (inactive) | 0.835 (inactive) | 1.39 (inactive) | 0.385 (inactive) | -1.48 (inactive) | -1.8 | -0.0421 | 0.187 (inactive) | 0.02 | -0.677 | -5.84 (inactive) | 0.173 (inactive) | 0.588 (inactive)
Cc1c(-c2ccc(-c3ccc(Cl)c(Cl)c3)o2)nc(-c2ccccc2)c2c1CO[Si]2(C(C)C)C(C)C | 0.368 | -0.922 (inactive) | -2 (inactive) | -0.063 (inactive) | 0.82 (inactive) | -0.569 (inactive) | 0.575 (inactive) | 0.462 (inactive) | -0.639 | 0.504 | 0.401 (inactive) | 0.761 | 0.962 | -1.48 (inactive) | 0.0151 (inactive) | -0.0709 (inactive)
COCCOC(=O)N1C(=O)[C@@]2(c3ccccc31)[C@H](c1ccc(OCCO)cc1)N1[C@H](c3ccccc3)[C@H](c3ccccc3)OC(=O)[C@H]1[C@@H]2C(=O)N1CCN(c2ncccn2)CC1 | 0.19 | 1.03 (inactive) | -0.268 (inactive) | -0.0117 (inactive) | 1.89 (inactive) | 2.29 (inactive) | -0.441 (inactive) | -0.849 (inactive) | 0.603 | 0.0548 | 0.522 (inactive) | 0.772 | -2.33 | -0.376 (inactive) | 0.0223 (inactive) | 0.242 (inactive)
C=C(/C(=C/C[C@H](OC(=O)c1ccncc1)c1ccccc1OCCO)c1cc(C(=O)OC)ccc1OC)C(C)C | 0.456 | 0.0223 (inactive) | -0.493 (inactive) | -4.24 (inactive) | 0.297 (inactive) | 0.0488 (inactive) | -0.822 (inactive) | -0.869 (inactive) | 0.956 | -0.0478 | -0.0121 (inactive) | 0.605 | -2.85 | -4.77 (inactive) | -0.529 (inactive) | -0.789 (inactive)
CC(C)C[C@@H]1NC(=O)[C@H]2C[C@@H](C(=O)NCCCCCCNC(=O)CS)[C@@H](c3ccc(O)cc3)N2C1=O | 0.102 | 0.153 (inactive) | 0.0815 (inactive) | 0.31 (inactive) | 0.932 (inactive) | 0.088 (inactive) | 0.236 (inactive) | -0.0073 (inactive) | -0.596 | 0.101 | 3.87 (inactive) | 0.409 | 0.214 | -3.29 (inactive) | 1.15 (inactive) | 0.716 (inactive)
COC(=O)[C@@]1(CCS(=O)(=O)c2ccccc2)N=C(c2ccc(OCCCO)cc2)O[C@H]1c1ccccc1N=[N+]=[N-] | -0.705 | 0.905 (inactive) | -2.87 (inactive) | -0.279 (inactive) | 0.246 (inactive) | 1.09 (inactive) | 0.399 (inactive) | -1.12 (inactive) | -1.64 | -0.0374 | 1.61 (inactive) | 0.79 | -1.98 | -3.19 (inactive) | -0.305 (inactive) | -0.0592 (inactive)
